Assay results reported in ChEMBL document CHEMBL3988442, “University of Dundee, Small-Polar-MMV Screening Library” (2021).
For some assays here: Entries with a potency or affinity are not part of this list.

Columns and labels:
Design in all cases: scale not given: direction of the effect not stated beside the values
[1] = target: Protein translocase subunit SecA (Escherichia coli (strain K12)) (UniProt P10408); assay: Assay to Identify E. coli SecA ATPase Inhibitors; type: functional; details: 30 µM
[2] = target: T1, Ubiquitin-activating enzyme e1, putative (Leishmania donovani (strain BPK282A1)) (UniProt E9BSI1); assay: Leishmania donovani Ubiquitin Activating Enzyme (LdE1); type: functional; details: 30 µM
T1 sequence (whole entry): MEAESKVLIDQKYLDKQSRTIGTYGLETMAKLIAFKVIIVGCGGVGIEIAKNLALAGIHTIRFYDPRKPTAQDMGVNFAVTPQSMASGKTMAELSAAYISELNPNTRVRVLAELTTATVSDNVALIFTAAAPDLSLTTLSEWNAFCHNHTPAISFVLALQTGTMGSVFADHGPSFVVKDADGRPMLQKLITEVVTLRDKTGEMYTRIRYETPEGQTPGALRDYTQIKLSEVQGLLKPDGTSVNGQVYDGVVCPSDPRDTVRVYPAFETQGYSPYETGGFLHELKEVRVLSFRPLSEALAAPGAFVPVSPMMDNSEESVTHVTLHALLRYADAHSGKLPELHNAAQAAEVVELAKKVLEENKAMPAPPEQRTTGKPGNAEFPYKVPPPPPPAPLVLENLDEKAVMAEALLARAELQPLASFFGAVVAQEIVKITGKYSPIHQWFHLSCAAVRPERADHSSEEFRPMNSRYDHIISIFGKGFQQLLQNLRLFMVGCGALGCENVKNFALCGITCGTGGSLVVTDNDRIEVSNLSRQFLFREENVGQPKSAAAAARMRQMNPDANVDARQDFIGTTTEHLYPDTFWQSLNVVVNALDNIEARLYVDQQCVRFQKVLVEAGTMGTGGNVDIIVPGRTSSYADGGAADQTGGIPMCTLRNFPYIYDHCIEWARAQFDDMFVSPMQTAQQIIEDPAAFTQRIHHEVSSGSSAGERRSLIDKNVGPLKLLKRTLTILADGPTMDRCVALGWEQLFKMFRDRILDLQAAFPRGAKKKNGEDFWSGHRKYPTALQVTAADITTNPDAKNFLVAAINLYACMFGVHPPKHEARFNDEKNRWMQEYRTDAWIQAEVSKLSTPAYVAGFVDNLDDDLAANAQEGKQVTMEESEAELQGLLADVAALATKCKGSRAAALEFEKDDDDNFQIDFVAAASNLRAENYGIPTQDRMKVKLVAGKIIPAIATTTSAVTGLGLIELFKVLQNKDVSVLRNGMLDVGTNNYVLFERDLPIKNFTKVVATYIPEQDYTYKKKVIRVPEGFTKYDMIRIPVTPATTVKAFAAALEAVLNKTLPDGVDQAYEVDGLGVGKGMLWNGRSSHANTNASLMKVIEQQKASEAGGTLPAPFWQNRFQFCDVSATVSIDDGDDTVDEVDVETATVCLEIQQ

[3] = target: AMP-activated protein kinase, AMPK (Homo sapiens) (UniProt P54646+O43741+P54619+Q9UGJ0+Q9Y478+Q13131+Q9UGI9); assay: AMP-dependent Kinase enzyme assay. An in vitro enzyme assay that detects ADP turnover that is directly proportional to AMPK activity. This uses naive AMPK that is activated during the assay with MK-8722; type: functional; details: 30 µM
[4] = target: Sialic acid-binding Ig-like lectin 9 (Homo sapiens) (UniProt Q9Y336); assay: Hs-Siglec9 ALPHAscreen SOP 20170721; details: 10 µM
Trypanosoma cruzi = assay: Trypanosoma cruzi phosphomannomutase and mannose-1-phosphate guanylyltransferase assay; type: functional; details: 10 µM
[5] = target: T2, Arginase-2, mitochondrial (Homo sapiens) (UniProt P78540); assay: in vitro enzyme assay to detect the production of urea directly proportional to the activity of Arginase II; type: functional; details: 33.3 µM; note: in the data most compounds retested in dose-response had high values
T2 sequence (whole entry): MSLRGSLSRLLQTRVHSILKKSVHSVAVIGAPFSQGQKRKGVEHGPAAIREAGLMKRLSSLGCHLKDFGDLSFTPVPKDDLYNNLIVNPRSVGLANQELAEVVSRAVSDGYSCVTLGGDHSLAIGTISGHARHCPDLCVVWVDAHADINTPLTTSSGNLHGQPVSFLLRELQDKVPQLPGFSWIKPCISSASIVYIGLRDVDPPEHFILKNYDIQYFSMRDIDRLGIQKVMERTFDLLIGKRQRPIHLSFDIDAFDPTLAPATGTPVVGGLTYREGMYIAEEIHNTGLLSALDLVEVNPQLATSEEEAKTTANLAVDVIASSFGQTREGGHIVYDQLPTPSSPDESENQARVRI

[6] = target: T3, Proteasome subunit beta (Trypanosoma cruzi) (UniProt O96673); assay: Trypanosoma cruzi proteasome chymotrypsin-like activity (TcProtChymo) assay.; note: in the data most compounds retested in dose-response had high values; type: functional; details: 9.37 µM
T3 sequence (whole entry): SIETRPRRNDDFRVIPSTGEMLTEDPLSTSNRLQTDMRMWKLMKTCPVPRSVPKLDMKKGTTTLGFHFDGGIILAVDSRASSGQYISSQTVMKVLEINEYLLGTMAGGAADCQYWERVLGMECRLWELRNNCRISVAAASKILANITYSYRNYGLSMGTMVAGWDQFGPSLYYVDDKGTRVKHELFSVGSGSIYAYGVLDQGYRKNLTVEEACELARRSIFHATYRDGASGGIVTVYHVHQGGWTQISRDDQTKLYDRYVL

Homo sapiens = species on record: Homo sapiens; assay: To identify inhibition of the IFN signalling (Jak-Stat) pathway via expression of an eGFP reporter gene under the control of an IFN-stimulated response element (ISRE) containing MxA promoter.; type: functional; details: 30 µM
[7] = target: T4, Tyrosyl-tRNA synthetase, putative (Trypanosoma cruzi (strain CL Brener)) (UniProt Q4DSP6); assay: Trypanosoma cruzi tyrosyl tRNA synthetase (TcYRS) _High Tyrosine SOP; type: functional; details: 30 µM; note: in the data most compounds retested in dose-response had high values
T4 sequence (whole entry): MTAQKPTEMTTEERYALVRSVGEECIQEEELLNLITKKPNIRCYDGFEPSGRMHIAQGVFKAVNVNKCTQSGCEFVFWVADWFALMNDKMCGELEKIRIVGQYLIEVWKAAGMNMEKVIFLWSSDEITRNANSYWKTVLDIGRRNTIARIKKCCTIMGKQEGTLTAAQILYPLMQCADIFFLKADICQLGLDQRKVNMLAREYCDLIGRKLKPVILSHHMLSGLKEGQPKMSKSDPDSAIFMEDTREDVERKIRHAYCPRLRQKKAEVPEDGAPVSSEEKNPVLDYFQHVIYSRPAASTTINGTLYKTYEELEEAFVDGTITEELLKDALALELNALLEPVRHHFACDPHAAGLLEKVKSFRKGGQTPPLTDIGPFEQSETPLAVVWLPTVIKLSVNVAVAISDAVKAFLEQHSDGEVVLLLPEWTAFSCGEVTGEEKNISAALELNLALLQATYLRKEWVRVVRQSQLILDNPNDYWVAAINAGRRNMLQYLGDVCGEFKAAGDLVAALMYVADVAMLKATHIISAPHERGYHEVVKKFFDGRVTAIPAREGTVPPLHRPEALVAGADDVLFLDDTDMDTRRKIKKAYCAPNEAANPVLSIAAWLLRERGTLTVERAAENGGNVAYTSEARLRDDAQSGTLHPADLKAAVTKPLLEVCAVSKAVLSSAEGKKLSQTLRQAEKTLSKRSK

[8] = target: T4, Tyrosyl-tRNA synthetase, putative (Trypanosoma cruzi (strain CL Brener)); assay: Trypanosoma cruzi tyrosyl tRNA synthetase (TcYRS) SOP; type: functional; details: 30 µM
[9] = target: Chromo domain-containing protein 1 (Saccharomyces cerevisiae (strain ATCC 204508 / S288c) (Baker's yeast)) (UniProt P32657); assay: ScCHD-1 Enzyme Inhibition Assay; type: functional; details: 30 µM; note: in the data most compounds retested in dose-response had high values
Chromo domain-containing protein 1 (Saccharomyces cerevisiae (strain ATCC 204508 / S288c) (Baker's yeast)), sequence (P32657 whole entry, the tested form may be a part): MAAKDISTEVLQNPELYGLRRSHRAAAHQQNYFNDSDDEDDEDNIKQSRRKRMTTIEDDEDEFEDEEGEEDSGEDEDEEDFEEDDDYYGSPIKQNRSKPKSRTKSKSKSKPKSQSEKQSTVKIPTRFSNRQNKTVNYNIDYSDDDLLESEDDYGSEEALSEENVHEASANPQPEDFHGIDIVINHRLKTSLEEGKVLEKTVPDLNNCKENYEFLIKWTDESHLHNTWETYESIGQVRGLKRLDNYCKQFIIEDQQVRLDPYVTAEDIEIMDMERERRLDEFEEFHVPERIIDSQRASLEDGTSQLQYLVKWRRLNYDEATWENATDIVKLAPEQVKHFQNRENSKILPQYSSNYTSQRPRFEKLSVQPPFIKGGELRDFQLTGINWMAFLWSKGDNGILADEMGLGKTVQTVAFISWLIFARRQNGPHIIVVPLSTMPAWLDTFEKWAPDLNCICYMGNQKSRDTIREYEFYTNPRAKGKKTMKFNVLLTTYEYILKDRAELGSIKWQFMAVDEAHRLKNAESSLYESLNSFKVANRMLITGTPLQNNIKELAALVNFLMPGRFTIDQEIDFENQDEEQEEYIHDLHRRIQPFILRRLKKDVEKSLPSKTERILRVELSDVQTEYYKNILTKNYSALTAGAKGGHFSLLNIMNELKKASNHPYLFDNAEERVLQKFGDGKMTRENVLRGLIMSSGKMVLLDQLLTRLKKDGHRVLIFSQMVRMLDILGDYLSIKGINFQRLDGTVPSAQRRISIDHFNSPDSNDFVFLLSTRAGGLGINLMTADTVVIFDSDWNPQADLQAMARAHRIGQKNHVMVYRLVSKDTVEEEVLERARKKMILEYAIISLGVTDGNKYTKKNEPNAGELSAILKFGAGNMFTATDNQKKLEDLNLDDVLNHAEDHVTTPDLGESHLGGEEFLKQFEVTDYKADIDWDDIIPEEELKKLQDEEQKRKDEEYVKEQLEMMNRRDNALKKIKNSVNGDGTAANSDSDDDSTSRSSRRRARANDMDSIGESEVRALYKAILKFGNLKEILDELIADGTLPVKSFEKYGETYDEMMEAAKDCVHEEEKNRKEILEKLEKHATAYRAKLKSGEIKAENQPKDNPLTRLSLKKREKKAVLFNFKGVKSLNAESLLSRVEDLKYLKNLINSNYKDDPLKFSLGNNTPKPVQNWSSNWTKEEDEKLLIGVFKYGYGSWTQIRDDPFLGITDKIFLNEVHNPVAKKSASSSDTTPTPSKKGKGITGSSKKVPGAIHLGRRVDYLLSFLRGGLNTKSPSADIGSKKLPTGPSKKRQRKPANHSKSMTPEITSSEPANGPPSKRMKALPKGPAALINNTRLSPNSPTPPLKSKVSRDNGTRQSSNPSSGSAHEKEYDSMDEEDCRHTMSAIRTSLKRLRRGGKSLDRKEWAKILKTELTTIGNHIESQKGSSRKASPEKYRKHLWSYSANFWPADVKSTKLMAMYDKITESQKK

Sialic acid-binding Ig-like lectin 9 (Homo sapiens), sequence (Q9Y336 whole entry): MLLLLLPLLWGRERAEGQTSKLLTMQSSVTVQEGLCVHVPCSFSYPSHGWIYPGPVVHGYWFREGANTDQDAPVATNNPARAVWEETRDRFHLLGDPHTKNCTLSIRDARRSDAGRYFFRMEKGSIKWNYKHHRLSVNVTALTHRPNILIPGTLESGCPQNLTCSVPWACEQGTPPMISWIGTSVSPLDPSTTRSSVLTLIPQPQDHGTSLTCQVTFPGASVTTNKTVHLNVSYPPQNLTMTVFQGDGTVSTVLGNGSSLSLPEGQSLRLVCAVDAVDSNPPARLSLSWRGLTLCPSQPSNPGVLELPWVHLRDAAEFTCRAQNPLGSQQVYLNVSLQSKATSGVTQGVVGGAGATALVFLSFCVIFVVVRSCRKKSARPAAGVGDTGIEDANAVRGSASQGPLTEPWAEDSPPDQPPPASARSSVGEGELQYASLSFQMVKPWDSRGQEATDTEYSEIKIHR
Protein translocase subunit SecA (Escherichia coli (strain K12)), sequence (P10408 whole entry): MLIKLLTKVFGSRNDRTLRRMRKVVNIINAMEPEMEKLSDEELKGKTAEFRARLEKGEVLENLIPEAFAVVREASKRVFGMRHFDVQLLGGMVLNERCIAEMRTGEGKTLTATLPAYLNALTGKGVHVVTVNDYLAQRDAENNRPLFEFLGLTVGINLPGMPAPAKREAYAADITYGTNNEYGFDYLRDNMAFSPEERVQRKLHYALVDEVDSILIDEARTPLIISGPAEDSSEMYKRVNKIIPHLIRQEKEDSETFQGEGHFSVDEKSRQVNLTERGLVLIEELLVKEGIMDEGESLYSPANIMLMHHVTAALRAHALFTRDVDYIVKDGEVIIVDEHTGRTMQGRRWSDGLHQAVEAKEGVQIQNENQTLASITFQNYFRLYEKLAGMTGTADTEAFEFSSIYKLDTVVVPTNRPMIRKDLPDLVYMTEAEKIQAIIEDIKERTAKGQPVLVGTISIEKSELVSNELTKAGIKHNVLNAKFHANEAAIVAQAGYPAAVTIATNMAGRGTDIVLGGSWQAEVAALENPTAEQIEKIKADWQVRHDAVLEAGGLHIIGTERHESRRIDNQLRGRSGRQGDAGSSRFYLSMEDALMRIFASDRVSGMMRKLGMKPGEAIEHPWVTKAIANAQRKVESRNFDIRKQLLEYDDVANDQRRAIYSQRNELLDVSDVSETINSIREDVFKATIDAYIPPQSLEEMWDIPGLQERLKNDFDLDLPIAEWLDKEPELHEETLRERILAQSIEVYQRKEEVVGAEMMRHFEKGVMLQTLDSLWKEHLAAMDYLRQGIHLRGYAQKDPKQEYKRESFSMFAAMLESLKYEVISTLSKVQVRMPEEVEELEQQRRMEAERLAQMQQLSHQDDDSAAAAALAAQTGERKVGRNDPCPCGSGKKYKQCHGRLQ

| SMILES | Percent Effect [1] [%] | Percent Effect [2] [%] | Percent Effect [3] [%] | Percent Effect [4] [%] | Percent Effect (Trypanosoma cruzi) [%] | Percent Effect [5] [%] | Percent Effect [6] [%] | Percent Effect (Homo sapiens) [%] | Percent Effect [7] [%] | Percent Effect [8] [%] | Percent Effect [9] [%] |
| --- | --- | --- | --- | --- | --- | --- | --- | --- | --- | --- | --- |
| CN(CCCc1cnn(C)c1)C(=O)C1COc2ccccc2C1 (configuration not stated) | 0.742 | 8.22 | 1.84 | -1.88 | -1.37 | 2.27 | 20.6 | 9.33 | 2.15 | 17.5 | -14.2 |
| CN(CCc1ccccn1)S(=O)(=O)N1CCCC1c1ccco1 (configuration not stated) | 0.19 | 16.2 | 2.74 | -10.8 | -9.94 | 4.25 | 13.1 | 17.6 | 6.93 | 11 | -5.75 |
| CCn1nc(C)c2nnn(CC(=O)Nc3cccc(Cl)c3)c(=O)c21 | -4.67 | -6.67 | 1.25 | 3.3 | 4.13 | -5.11 | 12.9 | -22.7 | 6.35 | 7.69 | -7 |
| CC(=O)N1CCCN(C(=O)c2cnc3n[nH]c(C)c3c2)CC1 | -1.9 | 15.8 | -3.49 | 5.52 | 3.08 | 3.96 | 2.45 | -3.15 | 9.36 | 23.5 | -9.47 |
| CC(C)c1noc(CN(Cc2ccccc2F)C2CC2)n1 | -1.22 | 15.6 | -0.613 | 8.23 | 3.64 | -75.9 | 22.5 | 10.9 | 7.53 | 18.5 | -1.83 |
| O=C(c1ccc(F)c(F)c1)N1CCCC1CN1CCCC1 (configuration not stated) | -1.25 | 7.89 | -2.36 | -14.5 | -3.02 | -3.55 | 15.2 | -11.1 | 7.45 | 18.2 | -8.37 |
| Cc1oc(C)c(C(=O)N2CCCN(Cc3cscn3)CC2)c1C | -6.32 | 7.79 | 7.44 | -1.26 | -1.47 | -2.32 | -1.37 | 14.5 | 6.67 | 9.41 | -15.7 |
| CN(CCCOc1ccc(F)cc1)Cc1nc2c(cnn2C)c(=O)[nH]1 | -0.991 | 15.8 | 0.698 | -3.57 | 4.39 | 1.8 | 14.8 | 0.0389 | 8.37 | 23.5 | -8.26 |
| O=C1COC2(CCN(Cc3ccccn3)CC2)CN1CC1CC1 | 0.889 | 2.6 | 17.2 | 2.67 | -4.83 | -1.94 | -3.13 | 9.22 | 1.06 | 3.85 | -1.35 |
| CN(Cc1nc(C2CC2)no1)C1CCCN(c2cccnn2)C1 (configuration not stated) | -1.65 | -17.7 | 11.7 | 7.67 | 1.6 | 1.14 | -0.573 | -0.447 | 6.4 | 3.8 | 4.91 |
| COCCc1noc(CNC2CCCN(c3cccnn3)C2)n1 (configuration not stated) | -5.96 | -5.2 | -0.848 | -4.06 | -3.25 | 11 | 19.3 | 3.62 | 0 | -3.7 | 0.853 |
| CN(Cc1csc(-c2cccs2)n1)C(=O)CCn1ccccc1=O | -4.95 | 8 | -1.99 | 4.47 | -1.07 | 5.21 | 22.7 | 10.8 | 3.83 | 11.1 | -4.75 |
| Cc1ccc(CN2CC[C@H]3[C@@H]2CCC(=O)N3CCN2CCCC2)s1 | -1.28 | 10.7 | 8.56 | -12.2 | -8.27 | -3.03 | 10.5 | 7.46 | -3.19 | 1.28 | -2.35 |
| O=C(NCCN1CCOCC1)c1cc(-c2ccc3c(c2)CCO3)n[nH]1 | -4.45 | 9.33 | 3.38 | -3.18 | 1.57 | -5.11 | 1.48 | -12.9 | 5.29 | 7.69 | -6.47 |
| CN(CCOc1cccc(CN)c1)C1CCOCC1 | 1.04 | 2.7 | -5.71 | -2.08 | 1.54 | -5.24 | 7.41 | -5.29 | 1.59 | 9.76 | 13.5 |
| CCN(CC1CCOC1)C(=O)c1cccnc1N1CCOCC1 (configuration not stated) | -2.22 | 5.26 | -1.45 | 12.7 | 6.07 | -1.8 | -1.95 | -1.93 | 4.43 | 6.17 | 2.96 |
| COc1ccsc1C(=O)N1CCCC(n2nc(C)nc2C)C1 (configuration not stated) | 0.303 | 0 | -4.74 | -3.48 | -6.89 | 2.66 | -1.72 | 6.32 | 6.4 | 3.8 | 1.65 |
| Cc1cnc(N2C[C@H]3C[C@H](C(=O)N(C)C)[C@@H](C2)O3)nc1 | -4.03 | -5.33 | 5.45 | -2.75 | 6.76 | -46.1 | 1.54 | -13.3 | -1.04 | 0 | -3.12 |
| CCC(O)CN1CCN(C(=O)c2cccn2Cc2cccs2)CC1 (configuration not stated) | -3.15 | 5.06 | 1.52 | 11.3 | -2.17 | 0.38 | -3.03 | 5.7 | 4.43 | 11.4 | -5.26 |
| Cc1nc(N2CCCC2)nc2c1CCN(Cc1ccco1)CC2 | -1.94 | 10.7 | 8.01 | 0.178 | 0 | -45.3 | 20.7 | -2.8 | 3.12 | 12.5 | -9.82 |
| CCOc1cc(C)nc(N2CCN(C(=O)c3ccc[nH]3)CC2)n1 | -3.03 | 2.7 | 1.91 | 13.3 | -6.59 | 2.77 | 3.23 | 22.2 | -0.99 | 3.66 | 1.45 |
| Cc1cc(C)n(C2CCCN(C(=O)CCNS(C)(=O)=O)C2)n1 (configuration not stated) | 2.69 | -6.33 | -12.4 | -1.59 | -0.103 | 7.53 | 8.58 | 12.6 | 2.08 | 7.59 | -22.7 |
